Consider 18 molecules from PubChem BioAssay (NCATS).

SMILES strings stand for the structures. Inconclusive results are not listed. Unmarked numbers belong to inactive results. The source made the active and inactive calls. Calls follow the shape of the dose curve; as a rule, active = well fitted inhibition curve with a large enough effect; inconclusive = small, poorly fitted or top-dose-only effect; inactive = no such curve, though single readings can be large or run the other way.
% is scaled to controls: 0 for no effect and ±100 for the full control effect; potency is read from the fitted curve at half-maximal effect.

Glutaminase kidney isoform, mitochondrial (Homo sapiens), sequence (O94925 whole entry, looked up, canonical isoform): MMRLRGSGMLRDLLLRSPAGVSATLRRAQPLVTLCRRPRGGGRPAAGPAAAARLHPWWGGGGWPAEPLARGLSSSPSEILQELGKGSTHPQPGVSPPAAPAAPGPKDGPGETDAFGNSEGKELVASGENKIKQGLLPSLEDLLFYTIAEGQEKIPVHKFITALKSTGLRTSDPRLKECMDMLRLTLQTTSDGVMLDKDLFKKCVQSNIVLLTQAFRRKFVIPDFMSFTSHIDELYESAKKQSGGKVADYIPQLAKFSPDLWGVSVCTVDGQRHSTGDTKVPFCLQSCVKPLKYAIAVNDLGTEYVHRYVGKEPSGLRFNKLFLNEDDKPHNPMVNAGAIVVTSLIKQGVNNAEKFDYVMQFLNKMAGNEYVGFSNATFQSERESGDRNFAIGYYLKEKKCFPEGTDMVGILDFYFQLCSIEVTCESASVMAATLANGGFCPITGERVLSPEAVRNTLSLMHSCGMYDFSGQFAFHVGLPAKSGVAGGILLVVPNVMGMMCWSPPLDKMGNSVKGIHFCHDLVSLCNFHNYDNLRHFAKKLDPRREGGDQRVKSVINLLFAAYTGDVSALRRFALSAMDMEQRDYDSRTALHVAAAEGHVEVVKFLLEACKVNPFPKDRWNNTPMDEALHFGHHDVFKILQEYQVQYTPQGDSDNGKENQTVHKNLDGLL

This test has as its target Glutaminase kidney isoform, mitochondrial (Homo sapiens) (UniProt O94925). Nature of the test: qHTS for Inhibitors of Glutaminase (GLS): LOPAC Validation (AID 624146). Also: nearly all actives have a fitted effect of over 60% in size.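 As to activity change, negative = inhibition: glutamate product detected by oxidase and peroxidase coupled Amplex red fluorescence gain.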 The following applies: glutaminase enzyme activity inhibition; series mostly up to 46.1 µM; activity change, negative = inhibition: at the top concentration. The gist of the method:
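Glutamate formation by hKGA was monitored fluorometrically using coupled glutamate oxidase, HRP and Amplex Red. Substrate was added as 1 mM L-glutamine solution; incubation was 30 min at RT after an initial read.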
For `NCCNC(=O)c1ncsc1-c1cccc(F)c1`, the “activity change, negative = inhibition” value is -5.93%.
Same read-out and setting: the figure for `CCCN(CC1CC1)c1nc(C)nc(Nc2c(Cl)cc(Cl)cc2Cl)c1Cl` is 3.03%; for `Fc1cccc(/C=N/N=C/c2cccc(F)c2)c1` it is -19.1%; for `O=c1[nH]c2cc([N+](=O)[O-])c([N+](=O)[O-])cc2[nH]c1=O` it is -17.1%.
For the molecule `OC[C@H]1O[C@@H](n2cnc3c(NC4CCCCC4)ncnc32)[C@H](O)[C@@H]1O`, the “activity change, negative = inhibition” value was 1.8%.
As to `COC(=O)c1c(C)[nH]c(C)c1C(=O)c1ccccc1Cc1ccccc1`, the “activity change, negative = inhibition” value is -14.4%.
On the same count and under the same terms, then `CCCCCCCCc1ccc(-c2ccc(C(=O)O)cc2)cc1`, with 23.1%.
Take `Nc1ncnc2c1c(I)cn2[C@@H]1C[C@H](N)[C@@H](O)[C@H]1O`: the “activity change, negative = inhibition” value was -4.77%.
Regarding `Oc1ccccc1O`, the Potency is 2 µM (active).
For `CSc1ccccc1N1CCN(CCCCCC(=O)NC2CCCc3ccccc32)CC1` (stereo not drawn), the “activity change, negative = inhibition” value is 20.2%.
For `CCCCCCCCCCCCCCCCCC(=O)OC(CC(=O)O)C[N+](C)(C)C` (stereo not drawn), the “activity change, negative = inhibition” value was 3.9%.
On the same count and under the same terms, then `O=C(O)CCCC[C@@H]1CCSS1`, with -14.5%; and `Cc1cc(NC2CCCCC2)nc(-n2nc(C)cc2C)n1`, with -8.08%.
Still for that read-out and setting: the figure for `CO/S(=N\S(=O)(=O)c1ccc(Cl)cc1)c1ccc([N+](=O)[O-])cc1` (stereo not drawn) is -13%; for `CC(C)NC[C@H](O)COc1cccc2[nH]ccc12` it is -21.7%.
For the molecule `Nc1ncnc2c1ncn2[C@@H]1O[C@H](COP(=O)(O)CP(=O)(O)OP(=O)(O)O)[C@@H](O)[C@H]1O`, the “activity change, negative = inhibition” value is 1.78%.
The same measure, in the same setting: the figure for `CN(C)CCCO[C@@H]1[C@H]2OC(C)(C)O[C@H]2O[C@@H]1[C@H](O)CO` is -12.5%; for `CN1CCC[C@H]1c1cccnc1` it is -21.8%.
